# Reference: the supplement of paper PMC6555819
# Tests used:
# Test in all cases: PBM binding z-score (relative to random genomic background probes); higher = stronger binding; sequences stand for … in GC…GCGATTGACAGCGTAGAATGAAGG
# [1] = system: RARb homodimer (NR concentration 270 nM)
# In short: (§1)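 Custom Agilent 4×180K protein-binding microarrays carried double-stranded probes, each with a 34-nt variable region. These regions held direct-repeat seeds, single-nucleotide variants, half-site ablations and random human genomic background sequences. Ligand-free nuclear receptor dimers were incubated on the arrays for 1 h, antibodies against each partner (one per run) detected binding, and scanned fluorescence was regression-normalized. Binding z-scores take the random background probes as reference.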
# [2] = system: RARg:RXRa (NR concentration 270 nM, RXRa partner concentration 90 nM)
# In short: as §1
# [3] = system: RARg homodimer (NR concentration 270 nM)
# In short: as §1
# [4] = system: RXRa DBDmut IVT, anti-RXR (DBD mutation: RXRa K156A/R161A, NR concentration 90 nM)
# In short: as §1
# [5] = system: RXRa homodimer (NR concentration 180 nM)
# In short: as §1
# [6] = system: THRa:RXRa (NR concentration 90 nM, RXRa partner concentration 90 nM)
# In short: as §1
# [7] = system: THRa homodimer (NR concentration 90 nM)
# In short: as §1
# [8] = system: VDR homodimer (NR concentration 270 nM)
# In short: as §1
Sequence,PBM binding z-score [1],PBM binding z-score [2],PBM binding z-score [3],PBM binding z-score [4],PBM binding z-score [5],PBM binding z-score [6],PBM binding z-score [7],PBM binding z-score [8]
ACTTACGGGTCAACGAGGTTATATCACGCGTATA,3.73,5.37,4.95,2.74,6.14,4.04,1.45,3.3
ATCTCTAGGTAACGAAGTTCAGTGAATGCCGAAC,1.38,0.591,0.883,0.137,0.413,0.946,0.14,1.27
AGAATGAGGTTATACGCAGATCAGGGAAGAAAGT,0.779,1.67,0.985,1.47,2.3,2.22,0.465,0.945
GGAACGCGGGCAAGTTGATAGCAGAGTTTGATGG,-0.349,-0.36,-0.0011,0.0062,-0.242,-0.844,-0.922,-0.495
CAAACTAGGTCACATAGGTCAAAGTCCGTGCGTA,4.67,5.93,6.3,2.56,5.67,4.09,1.78,3.91
CCAGACAGGTGAAAGGTAACTCAGTCTGGTACGC,0.781,1.39,0.817,0.137,2.13,0.824,-0.156,-0.251
GCTAGCAGGCCATTTGCGTCACTCAATGACGGGC,-0.848,-0.404,-0.336,-0.115,-0.347,-0.649,-0.795,-0.529
ATCTCTAGGTAAAGATAGCTCAGTGAATGCAAAT,-0.409,0.141,0.459,-0.409,-0.19,-0.00233,-0.226,-0.379
CCGAGTAAGTTATGGGGCATTCAGGCAACGGTGA,0.181,-0.241,-0.0978,0.0937,-0.299,0.0579,-0.117,-0.0157
AGCATGAGGTTATTAAGATCAGGGAATTGCGGTC,0.785,1.38,1.03,1.99,1.77,2.19,0.867,1.59
ATCGAATGGTCGACGAGGTGAGTATACACCGTTT,-0.00631,0.294,0.526,-0.27,0.305,1.03,0.408,-0.381
GTACCAAGGTGAGTAGGTCGTTGATGAGTAGGCG,1.15,0.89,0.657,-0.673,0.551,0.995,0.258,0.112
GTACAAAGGTGAATAGGTCGTTGATGAGTAGGCG,3.11,4.37,2.79,0.47,3.43,1.72,-0.0459,0.65
CCGACTGGGGCAAAGGTTAACATACTCAGTACGA,2.4,4.1,2.03,0.365,3.89,2.19,-0.145,0.335
TGTCAAAGTTCAAAGGTAACGTCAGTATCCACAC,4.03,6.26,5.87,4.29,6.96,3.51,-0.193,4.08
CGAACTGGGTCAAGGACAGTGAATCTCCGCACGC,2.55,3.53,3.36,0.955,2.54,2.76,1.56,0.325
GCTCTGAGGACAAGGTCAGAGCTTTGTCCGTAGA,2.95,3.16,3.63,1.43,2.38,3.95,3.55,1.11
CCTAGCAGGCCAATCTGGGCCACTCAAGGCTTGA,-0.384,-0.481,-0.168,-0.177,-0.923,1.24,-0.893,-1.12
ACTATTAGTTGACGTAGGGCAACCGATACGACGC,0.993,0.445,0.82,0.582,0.328,0.925,-0.0539,0.159
CTCGAAAGGTCGGCTGAGGTGAGTATACGGATAA,2.61,3.82,3.8,0.843,3.44,5.13,1.12,0.549
TGTCAAAGTTCAAAGGTAATGTAAGTATCCACAC,3.63,5.97,5.84,4.44,6.5,3.15,-0.177,3.96
ATCGAAAGGTCGTGAGGTGAGTATACAGAAAGGC,3.07,4.69,3.9,1.42,4.97,3.45,1.47,1.09
CCTGCTAGGTAATGGTCAGCTAATCTACAGTATG,0.105,-0.00382,0.0688,-0.0204,-0.388,-0.173,-0.275,-0.364
TCATATAGGTAAATGCTAGGGGAAAGTCCGATCT,0.135,0.401,0.27,1.85,0.821,0.401,0.433,0.491
TCGAGTATGTTAGGGGCATTCAGAATGGCGTCGA,0.285,-0.134,-0.085,1.26,0.27,0.709,-0.0845,1.66
ACTATTAGTTGACTTAGGGCCACCGATACGACGC,0.765,0.549,0.739,0.785,0.774,2.48,0.956,0.47
TCTGCTAGGTCAGATGGTCAGCTAACGAGCTGCC,2.5,3.25,4.16,0.506,1.84,1.51,-0.192,-0.819
CCTAGCAGGCCAATCTGGGTCACTCACGGCTTGA,2.23,1.18,1.36,0.336,0.802,3.47,0.637,0.103
